From PubChem BioAssay (Tox21)
Several values for one entry are separate records, joined by “and”; a condition that tells them apart may be missing. Equal values may be shown once. Results filed as inconclusive are left out. Where a call stands in place of a potency, no number is given. Where a structure was tested more than once in an assay, its records may differ in their call. Activity calls are given as the source filed them. Unless noted, the call rests on the fitted dose curve; in most records, active means well fitted curve in the direction sought with a large enough effect in the repeat runs; inconclusive means weak or mixed curves; inactive means no such curve, though single readings can be large; an effect the other way counts as inactive or inconclusive.

Columns and labels:
[1] = qHTS assay to identify small molecule antagonists of the estrogen receptor alpha (ER-alpha) signaling pathway using the BG1 cell line in the presence of 0.1 nM 17-beta-estradiol - cell viability counter screen (AID 1259241); further: nearly all actives have a fitted effect of over 40% in size
Outline: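 Live-cell protease activity (CellTiter-Fluor fluorescence, 30 min) was read in the same wells after VM7Luc4E2 cells had been exposed to compounds with 0.1 nM 17beta-estradiol for 22 hr at 37C.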

[2] = qHTS assay to identify small molecule antagonists of the androgen receptor (AR) signaling pathway using the MDA cell line in the presence of 0.5 nM R1881 - cell viability counter screen (AID 1259242); further: nearly all actives have a fitted effect of over 45% in size
Outline: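 MDA-kb2 cells (human breast carcinoma, stably carrying MMTV-luciferase reporter) were exposed to compounds with 0.5 nM R1881 (final) for 16 hr at 37C, 0% CO2; viability then read as live-cell protease fluorescence (CellTiter-Fluor, 30 min) in the same wells.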

[3] = molecular target: Estrogen receptor (Homo sapiens) (UniProt P03372); assay: qHTS assay to identify small molecule antagonists of the estrogen receptor alpha (ER-alpha) signaling pathway using the BG1 cell line in the presence of 0.1 nM 17-beta-estradiol (AID 1259244); further: nearly all actives have a fitted effect of over 50% in size; further: potency means the concentration at half of the fitted maximal effect
Estrogen receptor (Homo sapiens), sequence (P03372 whole entry, looked up): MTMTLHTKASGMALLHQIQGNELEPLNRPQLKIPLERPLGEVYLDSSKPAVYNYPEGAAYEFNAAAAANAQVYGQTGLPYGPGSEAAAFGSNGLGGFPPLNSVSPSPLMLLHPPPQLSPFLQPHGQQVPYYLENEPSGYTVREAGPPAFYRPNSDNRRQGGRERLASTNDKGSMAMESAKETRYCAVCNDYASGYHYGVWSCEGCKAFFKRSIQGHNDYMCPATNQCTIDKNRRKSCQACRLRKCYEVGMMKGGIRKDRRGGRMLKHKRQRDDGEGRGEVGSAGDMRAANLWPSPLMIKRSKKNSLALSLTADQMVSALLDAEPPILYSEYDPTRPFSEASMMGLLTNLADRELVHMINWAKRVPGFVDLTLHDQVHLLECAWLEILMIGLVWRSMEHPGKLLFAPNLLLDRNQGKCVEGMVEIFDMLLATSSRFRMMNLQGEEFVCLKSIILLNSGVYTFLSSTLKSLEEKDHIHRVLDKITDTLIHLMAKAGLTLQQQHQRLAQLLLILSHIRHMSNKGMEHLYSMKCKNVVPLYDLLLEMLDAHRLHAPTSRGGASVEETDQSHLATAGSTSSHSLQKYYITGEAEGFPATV
Outline: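 VM7Luc4E2 cells (endogenous full-length ER-alpha, stable 4xERE-luciferase) were grown 5 days in phenol red-free medium with charcoal-stripped FBS, then exposed 22 h at 37C to compounds plus 0.1 nM (final) 17beta-estradiol; ONE-Glo luminescence read-out.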

[4] = qHTS assay to identify small molecule phospholipidosis (PLD) inducers (AID 1259344; active means well fitted curve in the direction sought with a large enough effect; an effect the other way counts as inactive or inconclusive)
Outline: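 HepG2 cells grown on collagen I take up LipidTOX Red while exposed to compound for 24 h; after fixation they are imaged at 20x and pit metrics are extracted.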

[5] = qHTS assay to identify small molecule HDAC inhibitors - cell viability counter screen (AID 1259365); further: series mostly up to about 92 µM; nearly all actives have a fitted effect of over 50% in size
Outline: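 HCT-116 (wild type), 1,500 cells/well, overnight 37C/5% CO2; compound in DMSO 2hr; CellTiter-Glo 30min RT; luminescence read.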

[6] = qHTS assay to identify small molecule agonists of the sonic hedgehog signaling (Shh) pathway - cell viability counter screen (AID 1259366); further: nearly all actives have a fitted effect of over 50% in size
Outline: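 CellTiter-Fluor fluorescence read-out, 1 hr at 37C, added after 23hr compound exposure. Cells: 3T3 Gli1-Luc, an NIH/3T3 clone with stably integrated Gli1-Luc reporter, plated 4hr before compound.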

[7] = qHTS assay to identify small molecule antagonists of the sonic hedgehog signaling (Shh) pathway - cell viability counter screen (AID 1259367); further: nearly all actives have a fitted effect of over 55% in size
Outline: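 After a 4 hr settling period, 3T3 Gli1-Luc cells were treated with DMSO-dissolved chemicals and conditioned medium, kept 24 hr at 37C in 5% CO2, and assayed for viability by CellTiter-Fluor fluorescence following 1 hr reagent incubation.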

[8] = qHTS assay to identify small molecule agonists of the sonic hedgehog signaling (Shh) pathway (AID 1259368; calls by dose curve; further: series mostly up to about 92 µM; nearly all actives have a fitted effect of over 15% in size)
Outline: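 NIH/3T3-derived 3T3Gli1-Luc cells carrying a stably integrated Gli1 response element–firefly luciferase reporter were plated, left 4 hr at 37 C, then given compounds in DMSO for 24 hr. Luminescence was read 30 min after adding luciferase reagent.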

[9] = qHTS assay to identify small molecule antagonists of the sonic hedgehog signaling (Shh) pathway (AID 1259369; calls by dose curve; further: nearly all actives have a fitted effect of over 45% in size; further: potency means the concentration at half of the fitted maximal effect)
Outline: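 NIH/3T3-derived 3T3Gli1-Luc cells with stably integrated Gli1-Luc reporter were preincubated 4hr at 37 C, then given compounds in DMSO plus Shh conditioned medium and incubated 24hr. Firefly luciferase luminescence read after 30min reagent at room temperature.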

[10] = molecular target: Estrogen receptor beta (Homo sapiens) (UniProt Q92731); assay: qHTS assay to identify small molecule antagonists of the estrogen receptor beta (ER-beta) signaling pathway (AID 1259378; active means well fitted inhibition curve with a large enough effect in the signal ratio in the repeat runs, not every such curve was filed as active; the % refers to the signal ratio)
Estrogen receptor beta (Homo sapiens), sequence (Q92731 whole entry, looked up): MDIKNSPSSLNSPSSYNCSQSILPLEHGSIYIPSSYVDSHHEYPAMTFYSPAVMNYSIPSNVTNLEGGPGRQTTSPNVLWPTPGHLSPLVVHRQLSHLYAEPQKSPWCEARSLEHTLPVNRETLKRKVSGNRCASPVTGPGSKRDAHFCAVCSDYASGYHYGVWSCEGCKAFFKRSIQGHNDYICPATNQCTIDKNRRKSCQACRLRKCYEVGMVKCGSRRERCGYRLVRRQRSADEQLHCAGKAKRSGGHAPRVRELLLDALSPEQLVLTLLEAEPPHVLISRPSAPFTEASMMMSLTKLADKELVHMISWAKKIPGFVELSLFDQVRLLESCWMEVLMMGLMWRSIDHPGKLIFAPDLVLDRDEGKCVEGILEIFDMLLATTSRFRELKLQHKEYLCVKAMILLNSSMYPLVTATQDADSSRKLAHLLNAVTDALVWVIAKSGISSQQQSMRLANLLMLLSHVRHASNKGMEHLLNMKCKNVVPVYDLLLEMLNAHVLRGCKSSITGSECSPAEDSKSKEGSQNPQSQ
Outline: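 ER-beta-UAS-bla HEK293T (GripTite) cells in 2% charcoal-stripped FBS medium were preincubated 6 hr at 37C, dosed with compound, then stimulated with 1 nM E2 (final) for 16 hr; beta-lactamase reporter read by B/G FRET fluorescence after 2 hr substrate loading.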

[11] = qHTS assay to identify small molecule agonists of the estrogen receptor beta (ER-beta) signaling pathway - cell viability counter screen (AID 1259380); further: nearly all actives have a fitted effect of over 30% in size
Outline: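 ER-beta-UAS-bla HEK293T cells in medium with 2% charcoal-stripped FBS were preincubated 6 hr at 37C, dosed with compound in DMSO for 16 hr, then after the bla read, CellTiter-Glo was added for 30 min at room temperature; luminescence recorded.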

[12] = qHTS assay to identify small molecule antagonists of the estrogen receptor beta (ER-beta) signaling pathway - cell viability counter screen (AID 1259382); further: series mostly up to about 92 µM; nearly all actives have a fitted effect of over 55% in size
Outline: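 ER-beta-UAS-bla HEK293T cells (2,000/well, 2% charcoal-stripped FBS) were pre-incubated 6 hr at 37C, then given compound plus 1nM final 17-beta-estradiol for 16 hr. Viability was read in the same wells by CellTiter-Glo luminescence after 30 min at room temperature.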

[13] = molecular target: Estrogen receptor (Homo sapiens) (UniProt P03372); assay: qHTS assay to identify small molecule agonists of the estrogen receptor alpha (ER-alpha) signaling pathway in the presence of an antagonist (AID 1259383; calls by dose curve; further: top concentration of the series differs between compounds; nearly all actives have a fitted effect of over 15% in size)
Outline: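 VM7Luc4E2 cells (endogenous full-length ER-alpha, 4×ERE-luciferase) were precultured 5 days in phenol red-free medium with 10% charcoal-stripped FBS, given 10.0nM ICI-182,780 (final), then treated with compounds at 15 concentrations for 22hr at 37C; luminescence read with ONE-Glo.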

[14] = qHTS assay to identify small molecule agonists or antagonists of the thyroid stimulating hormone receptor (TSHR) signaling pathway - wild type cell line counter screen (AID 1259384; calls by dose curve)
Outline: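 Wild-type HEK293 cells were plated 18 h at 37 C/5% CO2, pin-dosed with compound plus Ro20-1724 medium, held 30 min at room temperature, then given cAMP-d2 and anti-cAMP-cryptate; fluorescence was read after 1 h. Fifteen concentrations, triplicate.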

[15] = molecular target: Thyrotropin receptor (Homo sapiens) (UniProt P16473); assay: qHTS assay to identify small molecule antagonists of the thyroid stimulating hormone receptor (TSHR) signaling pathway (AID 1259385; calls by dose curve; further: nearly all actives have a fitted effect of over 20% in size)
Thyrotropin receptor (Homo sapiens), sequence (P16473 whole entry, looked up): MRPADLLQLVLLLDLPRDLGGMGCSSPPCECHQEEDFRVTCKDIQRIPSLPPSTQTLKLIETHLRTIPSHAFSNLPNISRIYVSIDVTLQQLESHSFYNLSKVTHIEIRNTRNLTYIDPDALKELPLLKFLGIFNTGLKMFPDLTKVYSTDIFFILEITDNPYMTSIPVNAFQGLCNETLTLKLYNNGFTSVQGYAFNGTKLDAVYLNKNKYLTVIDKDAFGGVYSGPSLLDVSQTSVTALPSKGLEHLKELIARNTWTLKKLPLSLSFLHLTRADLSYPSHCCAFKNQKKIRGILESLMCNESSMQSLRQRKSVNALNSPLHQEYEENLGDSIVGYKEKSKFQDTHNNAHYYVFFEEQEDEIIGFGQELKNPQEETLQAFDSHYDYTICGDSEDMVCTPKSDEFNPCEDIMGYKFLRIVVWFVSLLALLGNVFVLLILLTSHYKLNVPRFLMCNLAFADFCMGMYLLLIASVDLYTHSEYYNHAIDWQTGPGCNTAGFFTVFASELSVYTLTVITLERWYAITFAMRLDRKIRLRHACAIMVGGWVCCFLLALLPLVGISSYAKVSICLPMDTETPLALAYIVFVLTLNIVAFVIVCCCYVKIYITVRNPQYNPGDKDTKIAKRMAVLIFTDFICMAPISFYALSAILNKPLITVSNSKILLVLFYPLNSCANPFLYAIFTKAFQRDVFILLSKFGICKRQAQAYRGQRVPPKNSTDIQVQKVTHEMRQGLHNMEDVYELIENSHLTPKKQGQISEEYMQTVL
Outline: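 TSHR-HEK293 cells were plated and held 18 h at 37C/5% CO2, then given compound plus Ro20-1724 and stimulated with TSH at 1.5 ng/mL final. After 30 min at room temperature, cAMP was detected with cAMP-d2/anti-cAMP-cryptate (1 h) by fluorescence.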

[16] = qHTS assay to identify small molecule agonists of the estrogen receptor alpha (ER-alpha) signaling pathway in the presence of an antagonist - cell viability counter screen (AID 1259386); further: series mostly up to about 92 µM; nearly all actives have a fitted effect of over 30% in size
Outline: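 VM7Luc4E2 cells (endogenous full-length ER-alpha, 4×ERE-luciferase) were held 5 days in phenol red-free medium with 10% charcoal-stripped FBS, plated, then given 10.0nM ICI-182,780 and compounds at 15 concentrations for 22hr at 37C; viability read by CellTiter-Fluor fluorescence.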

[17] = qHTS assay to identify small molecule HDAC inhibitors (AID 1259364); further: nearly all actives have a fitted effect of over 45% in size; further: potency means the concentration at half of the fitted maximal effect
Outline: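 Wild-type HCT-116 cells were plated overnight, exposed to compounds for 2 h at 37 °C, then given HDAC-Glo class I/II luminogenic reagent for 30 min at room temperature before luminescence was read.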

[18] = molecular target: Estrogen receptor beta (Homo sapiens) (UniProt Q92731); assay: qHTS assay to identify small molecule agonists of the estrogen receptor beta (ER-beta) signaling pathway (AID 1259377; active means well fitted activation curve with a large enough effect in the signal ratio in the repeat runs, not every such curve was filed as active; the % refers to the signal ratio)
Outline: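 Beta-lactamase reporter readout: fluorescence of LiveBLAzer B/G FRET substrate after 2 h at room temperature, following 16 h compound treatment of ER-beta-UAS-bla HEK293T cells at 37C in 2% charcoal-stripped FBS medium.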

[19] = qHTS assay to identify small molecule agonists of the androgen receptor (AR) signaling pathway in the presence of an antagonist - cell viability counter screen (AID 1259379); further: series mostly up to about 92 µM; nearly all actives have a fitted effect of over 25% in size
Outline: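 MDA-kb2 human breast carcinoma cells (stable MMTV-luciferase, AR/GR responsive) were seeded 3,000 cells/well, pre-incubated 5 hr at 37C without CO2, then given 3.0uM nilutamide and compounds at 15 concentrations for 16 hr. Viability was read by CellTiter-Fluor fluorescence.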

[20] = molecular target: Androgen receptor (Homo sapiens) (UniProt P10275); assay: qHTS assay to identify small molecule antagonists of the androgen receptor (AR) signaling pathway using the MDA cell line in the presence of 0.5 nM R1881 (AID 1259243); further: nearly all actives have a fitted effect of over 50% in size; further: potency means the concentration at half of the fitted maximal effect
Androgen receptor (Homo sapiens), sequence (P10275 whole entry, looked up): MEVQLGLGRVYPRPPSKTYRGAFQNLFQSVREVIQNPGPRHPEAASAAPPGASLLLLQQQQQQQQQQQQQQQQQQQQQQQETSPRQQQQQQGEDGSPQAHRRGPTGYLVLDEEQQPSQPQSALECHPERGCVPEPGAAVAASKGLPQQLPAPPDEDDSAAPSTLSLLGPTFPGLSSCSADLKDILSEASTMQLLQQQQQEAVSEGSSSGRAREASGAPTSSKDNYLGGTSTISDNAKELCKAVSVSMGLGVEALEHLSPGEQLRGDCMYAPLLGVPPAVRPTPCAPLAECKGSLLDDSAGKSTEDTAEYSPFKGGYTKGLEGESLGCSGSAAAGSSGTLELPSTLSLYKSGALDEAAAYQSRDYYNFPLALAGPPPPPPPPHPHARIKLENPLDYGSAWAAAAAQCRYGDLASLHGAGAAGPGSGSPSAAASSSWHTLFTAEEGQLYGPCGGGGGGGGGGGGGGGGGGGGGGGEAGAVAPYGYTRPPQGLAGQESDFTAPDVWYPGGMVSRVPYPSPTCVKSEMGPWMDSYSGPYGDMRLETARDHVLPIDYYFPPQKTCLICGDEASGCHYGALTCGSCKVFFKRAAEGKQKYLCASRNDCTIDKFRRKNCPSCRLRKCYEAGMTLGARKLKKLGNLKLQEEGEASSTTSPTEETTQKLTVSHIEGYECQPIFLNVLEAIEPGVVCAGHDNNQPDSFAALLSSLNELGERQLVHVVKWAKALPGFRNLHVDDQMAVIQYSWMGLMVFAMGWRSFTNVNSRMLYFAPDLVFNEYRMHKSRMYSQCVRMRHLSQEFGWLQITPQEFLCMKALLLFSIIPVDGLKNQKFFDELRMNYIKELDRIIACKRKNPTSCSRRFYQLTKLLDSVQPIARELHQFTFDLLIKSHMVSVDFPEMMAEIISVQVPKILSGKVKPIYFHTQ
Outline: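 MDA-kb2 human breast carcinoma cells carrying an MMTV-luciferase reporter (AR- and GR-responsive) were plated, rested 5 hr at 37C, dosed with compounds, then stimulated with 0.5 nM R1881 (final) for 16 hr; luminescence was read after ONE-Glo.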

Row | Compound | Potency [1] | Potency [2] | Potency [3] | outcome [4] | outcome [5] | Potency [6] | Potency [7] | Potency [8] | Potency [9] | Potency [10] | Potency [11] | Potency [12] | Potency [13] | outcome [14] | outcome [15] | Potency [16] | Potency [17] | Potency [18] | Potency [19] | Potency [20]
1 | CCC(C)(C)c1ccc(O)cc1 | inactive | inactive | inactive | inactive | inactive | inactive | inactive | inactive | inactive | inactive | inactive | inactive | inactive | inactive | inactive | inactive | – | – | – | –
2 | Nn1cnnc1 | inactive | inactive | inactive | – | inactive | inactive | inactive | inactive | inactive | inactive | inactive | inactive | inactive | – | inactive | inactive | inactive | inactive | inactive | –
3 | CNC(=O)N(C)c1nnc(C(C)(C)C)s1 | inactive | inactive | inactive | – | inactive | inactive | inactive | inactive | inactive | inactive | inactive | inactive | inactive | inactive | inactive | inactive | 27.3 µM (active) | inactive | inactive | –
4 | c1ccc(P(c2ccccc2)c2ccccc2)cc1 | inactive | inactive | inactive | – | inactive | inactive | inactive | inactive | inactive and 17.2 µM (active) | inactive | inactive | inactive | inactive | inactive | inactive | inactive | inactive | inactive | inactive | –
5 | N#Cc1cc(Br)c(O)c(Br)c1 | inactive | inactive | 61.1 µM (active) and 41.7 µM (active) | – | inactive | inactive | inactive | inactive | 15.3 µM (active) and 7.41 µM (active) | – | inactive | inactive | inactive | – | inactive | inactive | inactive | – | – | 61.1 µM (active) and 46.8 µM (active)
6 | Cc1cc(Cl)ccc1OCCCC(=O)O | inactive | inactive | – | – | inactive | inactive | inactive | inactive | inactive | – | inactive | inactive | – | inactive | inactive | inactive | – | inactive | inactive | inactive
7 | CCCCN(CCCC)N=O | inactive | inactive | inactive | – | inactive | inactive | inactive | inactive | inactive | – | inactive | inactive | inactive | inactive | inactive | inactive | inactive | inactive | inactive | –
